This is a sample that favours compounds with a hit; in the whole collection about 12% have one here.
PLK1 PBD inh = blocks phosphopeptide binding to human PLK1 polo-box domain. P53350. Plk1 PBD binding of FITC phosphopeptide, fluorescence polarization. Potency, µM, actives largely listed as inhibitors. 360,000 tested, 2.8% active. AID 720504; also: series mostly up to about 57 µM; nearly all actives have a fitted effect of over 65% in size
JMJD2A Tudor inh = inhibitors of human JMJD2A Tudor domain; O75164; AlphaScreen JMJD2A-Tudor / H3K4me3 peptide binding; Potency, µM (series often up to 114 µM), usual class: inhibitors; 390,000 tested, 4.4% active; also: nearly all actives have a fitted effect of over 50% in size
HP1b binding inh = blocks HP1-beta chromodomain binding to methylated histone tails; P83916; AlphaScreen HP1-beta / biotin-H3K9me3 peptide binding; Potency, µM (titrated, usually from 114 µM), actives largely listed as inhibitors; 390,000 tested, 0.56% active; also: nearly all actives have a fitted effect of over 70% in size
Target sequence (P83916 whole entry, looked up): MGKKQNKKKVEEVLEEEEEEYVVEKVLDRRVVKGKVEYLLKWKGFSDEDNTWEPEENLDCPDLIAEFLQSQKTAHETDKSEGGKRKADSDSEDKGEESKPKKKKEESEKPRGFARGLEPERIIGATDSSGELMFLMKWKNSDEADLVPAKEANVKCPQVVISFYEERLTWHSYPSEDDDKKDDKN
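Compound inhibition of the preformed complex between 50 nM HP1-beta and 50 nM biotinylated H3K9me3 peptide was read by AlphaScreen. Buffer was PBS pH 7.4 with 0.01% Tween-20. Incubations ran 30 min at room temperature, with 10 ug/mL donor/acceptor beads.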
Sfp PPTase inh = inhibitors of Bacillus subtilis Sfp phosphopantetheinyl transferase; Q9F4F7; Biochemical Sfp PPTase activity, qHTS; Potency, µM, actives largely listed as inhibitors; 310,000 tested, 3.5% active; AID 1490;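 also: the enzyme is Sfp with the accession as filed and its product quenches rhodamine fluorescence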
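Fluorescence-quenching assay: 15 nM Sfp-PPTase preincubated 15 min at room temperature with compound, then 5 uM rhodamine-CoA and 12.5 uM BHQ-2-labelled YbbR peptide added. Fluorescence (ex 525/em 598 nm) read at start and after 30 min; difference gives rate.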
BAZ2B block = BAZ2B (human) inhibition; Q9UIF8; AlphaScreen BAZ2B-H3K14Ac peptide displacement; Potency, µM (top dose mostly 114 µM), usual class: inhibitors; 360,000 tested, 4.4% active; also: nearly all actives have a fitted effect of over 60% in size
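Complex of BAZ2B and biotin-H3K14Ac (50 nM apiece) forms over 30 min at RT, then faces library compounds up to 110 uM for another 30 min; AlphaScreen beads added, 20 min dark incubation, luminescence read.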
G9a block = G9a (human) methyltransferase inhibition; Q96KQ7; G9a H3K9 monomethylation, AlphaScreen, 2 h; Potency, µM (series often up to 102 µM), hits mostly inhibitors; 350,000 tested, 8.8% active; also: nearly all actives have a fitted effect of over 75% in size
Target sequence (Q96KQ7 913-1193 limits assumed): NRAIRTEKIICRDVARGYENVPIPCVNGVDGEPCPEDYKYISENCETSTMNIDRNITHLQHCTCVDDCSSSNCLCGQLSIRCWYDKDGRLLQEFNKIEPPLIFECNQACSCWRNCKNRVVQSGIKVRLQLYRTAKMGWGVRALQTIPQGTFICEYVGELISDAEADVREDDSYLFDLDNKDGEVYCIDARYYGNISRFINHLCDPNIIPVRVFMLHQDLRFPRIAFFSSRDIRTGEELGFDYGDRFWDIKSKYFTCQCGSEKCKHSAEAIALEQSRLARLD
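Step 1: enzyme (final 20 nM) with compound, 15 min RT. Step 2: substrate peptide 500 nM and SAM 20 uM, 2 h RT. Step 3: anti-H3K9me1 antibody and AlphaScreen beads, 10 min, then plate read.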
Each line names hits and unclear results; the compound was inactive in the other large screens. Calls follow the shape of the dose curve; as a rule, active = well fitted curve in the direction sought with a large enough effect; inconclusive = small, poorly fitted or top-dose-only effect, or another doubt; inactive = no such curve, though single readings can be large; an effect the other way counts as inactive or inconclusive.

CN(C)S(=O)(=O)c1cccc(NC(=S)NCc2ccco2)c1	Sfp PPTase inh inconclusive, G9a block 45µM (no result: BAZ2B block)
CCOc1ccc(C(=O)C(C)OC(=O)C2CCN(c3ccc(C(F)(F)F)cn3)CC2)cc1 (centres undefined)	G9a block 56µM (no result: Sfp PPTase inh)
CC1(C)OC(=O)C2(Cc3c(F)cccc3N3CCCC32)C(=O)O1 (centres undefined)	none (no result: PLK1 PBD inh, Sfp PPTase inh, BAZ2B block, G9a block)
O=C(/C=C/c1cccc(Cl)c1)N1CCC(Cc2ccccc2)CC1	none
COc1cc(OC)c2ccc(=O)oc2c1C(CCN1CCCC1)c1ccc2c(c1)OCO2 (centres undefined)	none
O=S(=O)(c1ccc(Cl)cc1)c1cc(O)ccc1O	HP1b binding inh inconclusive, G9a block 44.7µM
Nc1nc(-c2nn(Cc3ccccc3F)c3ncccc23)ncc1C1CC1	none (no result: PLK1 PBD inh, JMJD2A Tudor inh, HP1b binding inh, BAZ2B block, G9a block)
O=S(=O)(N1CCN(c2nc(-c3cccs3)nc3ccccc23)CC1)C(F)(F)F	none (no result: PLK1 PBD inh, Sfp PPTase inh, BAZ2B block, G9a block)
CC(C(=O)NCc1cccc(Br)c1)n1ncn2cccc2c1=O (centres undefined)	BAZ2B block inconclusive (no result: PLK1 PBD inh, Sfp PPTase inh)
CN(C)CCCN(C(=O)c1ccc(S(=O)(=O)N(C)C2CCCCC2)cc1)c1nc2ccc(F)cc2s1	JMJD2A Tudor inh inconclusive, BAZ2B block inconclusive, G9a block 45µM
CC(=O)c1ccc(NC2c3ncccc3C(=O)N2Cc2ccc(F)cc2)cc1 (centres undefined)	BAZ2B block inconclusive (no result: G9a block)
CCc1ccc(NC(=O)CC(NCc2cccnc2)C(=O)O)cc1 (centres undefined)	G9a block inconclusive (no result: PLK1 PBD inh, Sfp PPTase inh)
O=C(OCc1nc(-c2ccccc2Cl)no1)c1ccco1	none (no result: Sfp PPTase inh)
Cc1ccc(S(=O)(=O)N2CCN(c3nc(-c4ccc(CN5CCOCC5)s4)nc4ccccc34)CC2)cc1	none (no result: PLK1 PBD inh, Sfp PPTase inh, BAZ2B block, G9a block)
Cc1ccccc1NC(=O)c1c(NC(=O)Cc2ccccc2)sc2c1CCC2	none (no result: PLK1 PBD inh, Sfp PPTase inh)
[O-]/C(=C(\C(=S)Nc1cccc2ccccc12)[n+]1ccccc1)c1cccs1	JMJD2A Tudor inh 79µM, HP1b binding inh inconclusive, Sfp PPTase inh inconclusive, BAZ2B block inconclusive, G9a block 35µM
NS(=O)(=O)c1ccc2c(c1)C(=NO)c1cc(S(N)(=O)=O)ccc1-2	G9a block inconclusive
Nc1nc2[nH]cc(CCc3ccc(C(=O)NC(CCC(=O)O)C(=O)O)cc3)c2c(=O)[nH]1 (centres undefined)	none (no result: PLK1 PBD inh, JMJD2A Tudor inh, HP1b binding inh, BAZ2B block)
Cc1sc2nc3ccc(N4CCCCC4)nn3c(=O)c2c1C	PLK1 PBD inh inconclusive, G9a block 32µM
Cc1[nH]n(-c2ccccc2)c(=O)c1C(c1ccc(O)c([N+](=O)[O-])c1)c1c(C)[nH]n(-c2ccccc2)c1=O	PLK1 PBD inh 24µM, JMJD2A Tudor inh inconclusive (no result: Sfp PPTase inh, BAZ2B block, G9a block)
COc1cccc(C2=CC(c3ccc(OC)c(OC)c3OC)n3ncnc3N2)c1 (centres undefined)	BAZ2B block 50.1µM, G9a block inconclusive (no result: PLK1 PBD inh, Sfp PPTase inh)
Cc1nc(NC(=O)c2ccccc2)sc1-c1csc(NCCc2ccccc2)n1	JMJD2A Tudor inh inconclusive, BAZ2B block inconclusive, G9a block 40µM
COc1ccc(CNC(=O)c2ccc3c(c2)N(Cc2ccccc2C)C(=O)c2ccccc2S3=O)cc1 (centres undefined)	none (no result: PLK1 PBD inh, Sfp PPTase inh)
COc1ccc(/C=C2\C(=O)ON=C2c2ccccc2)cc1	PLK1 PBD inh 1.5µM, JMJD2A Tudor inh 35µM, Sfp PPTase inh 40µM, BAZ2B block inconclusive, G9a block 40µM
CCn1c2ccccc2c2cc(NC(=O)c3ccc(Br)o3)ccc21	PLK1 PBD inh inconclusive, JMJD2A Tudor inh 20µM, HP1b binding inh inconclusive, Sfp PPTase inh 11µM, BAZ2B block inconclusive, G9a block 11µM
COc1cc2c(cc1OC)C(COc1ccccc1OC)N(C(=O)C(C)(C)C)CC2 (centres undefined)	PLK1 PBD inh 29.9µM, G9a block inconclusive
COc1ccc(NC(=O)c2sc3nc(N4CCOCC4)c4c(c3c2N)CCCC4)cc1	none (no result: JMJD2A Tudor inh, HP1b binding inh, Sfp PPTase inh, BAZ2B block, G9a block)
COc1ccccc1CNC(=O)COC(=O)/C=C/c1ccc(OC(F)F)c(OC)c1	none (no result: Sfp PPTase inh)
O=C(NCCSCc1c(F)cccc1Cl)c1ccco1	none
COc1cc(C2SC(C)C(=O)N2CCc2ccccc2)cc(OC)c1OC (centres undefined)	G9a block 50.1µM
Cc1csc(SC(C)C(=O)Nc2ccc(Cl)cn2)n1 (centres undefined)	PLK1 PBD inh 27µM
O=C(CCc1c[nH]c2ccccc12)NCc1ccncc1	G9a block 50µM
O=C(CNS(=O)(=O)c1ccccc1)OCC(=O)c1ccc([N+](=O)[O-])cc1	JMJD2A Tudor inh inconclusive, Sfp PPTase inh 79µM, G9a block 7.1µM
CS(=O)(=O)c1ncc(Cl)c(C(=O)Nc2ccc3ccccc3c2)n1	PLK1 PBD inh 9.5µM, Sfp PPTase inh 13µM, G9a block 10µM
CCCCOCCCNC(=O)C[C@@H]1C[C@@]2(C(=O)OC)CCCCC=C2N(CCc2ccc(OC)c(OC)c2)C1=O	none (no result: JMJD2A Tudor inh, HP1b binding inh, Sfp PPTase inh, BAZ2B block, G9a block)
O=C(OCC(=O)N1CCN(C(=O)c2ccco2)CC1)c1cc(-c2cccc(Br)c2)nc2ccccc12	G9a block 14µM
Cc1ccc(-c2nc(Nc3cccc(C)c3)sc2CC(=O)O)cc1	PLK1 PBD inh inconclusive, JMJD2A Tudor inh inconclusive, Sfp PPTase inh 20µM (no result: G9a block)
O=C1C(=O)N(CCCN2CCOCC2)C(c2ccc(Cl)cc2)/C1=C(\O)c1ccc2c(c1)OCCO2 (centres undefined)	PLK1 PBD inh 23.8µM, JMJD2A Tudor inh 31.6µM, G9a block 39.8µM
CCOC(=O)CSc1nc2sc(C(=O)O)c(C)c2c(=O)[nH]1	G9a block 79µM
Cc1nc(N)sc1-c1csc(Nc2ncccn2)n1	PLK1 PBD inh inconclusive, JMJD2A Tudor inh inconclusive, HP1b binding inh inconclusive, BAZ2B block inconclusive, G9a block inconclusive
C[C@]12c3[nH]c4cc(-c5ccco5)ccc4c3CCN1C(=O)[C@@H](CC(=O)NCCC1=CCCCC1)C[C@@H]2C(=O)N1CCOCC1	JMJD2A Tudor inh inconclusive, HP1b binding inh inconclusive (no result: Sfp PPTase inh, BAZ2B block, G9a block)
CC(C)OCc1cc(CN2CCN(c3ccccc3)CC2)c(O)c2ncccc12	JMJD2A Tudor inh 25µM, BAZ2B block 8.9µM (no result: PLK1 PBD inh, Sfp PPTase inh)
CCS(=O)(=O)n1c(Cc2cccs2)nc2ccccc21	none (no result: Sfp PPTase inh)
Cc1ccc(-n2cc(C(C)(C)C)[nH]c2=S)cc1	JMJD2A Tudor inh 44.7µM, HP1b binding inh inconclusive, BAZ2B block inconclusive
Cc1cccc(N2C(=O)C(CC(=O)Nc3ccc(F)cc3)N(C3CCCC3)C2=O)c1 (centres undefined)	none (no result: PLK1 PBD inh, Sfp PPTase inh)
COc1ccc2[nH]c3c(N4CCN(Cc5ccc6c(c5)OCO6)CC4)ncnc3c2c1	JMJD2A Tudor inh inconclusive, BAZ2B block 50µM, G9a block 50µM
Cc1nc2nc(SCc3ccc([N+](=O)[O-])cc3)[nH]c2cc1Br	none
Cc1cccc(Oc2nc3c(C)cccn3c(=O)c2/C=C(\C#N)c2nc3ccccc3s2)c1	none (no result: PLK1 PBD inh, Sfp PPTase inh)
O=C(Nc1ccc(F)cc1Cl)C1=COCCO1	none (no result: Sfp PPTase inh)

Screening results (PubChem)
